According to PubChem BioAssay (NCI):
About 79,000 compounds went through this panel and 15% of them were active in at least one assay; those are over-represented in the sample as a whole. Calls of active or inactive are those of the source. Cut-off read from the data, not from the text of the source: active = growth inhibition above about 70%; inactive = the rest.

Legend:
[1] = NCI Yeast Anticancer Drug Screen. Data for the rad50 strain (AID 155);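 note: 0% = growth of vehicle-only cultures of the same strain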; details: S. cerevisiae rad50 strain growth inhibition, hits give high values
Method in brief: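 Growth of the mutant yeast was measured after compound exposure and referenced to vehicle-treated cultures.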

[2] = NCI Yeast Anticancer Drug Screen. Data for the mec2-1 strain (AID 157); details: S. cerevisiae mec2-1 strain, hits give high values
Method in brief: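 Cells of the genetically defined mec2-1 yeast strain are incubated with test compound. Inhibition of growth is calculated against vehicle-treated controls.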

[3] = NCI Yeast Anticancer Drug Screen. Data for the sgs1 mgt1 strain (AID 161);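 note: 0% = growth of cultures given vehicle only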; details: S. cerevisiae sgs1 mgt1 strain, hits give high values
Method in brief: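 Test agents were incubated with a DNA-repair-mutant yeast strain. Growth was then read and compared against vehicle-treated controls.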

[4] = NCI Yeast Anticancer Drug Screen. Data for the cln2 rad14 strain (AID 165);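 note: 0% = growth equal to vehicle treated cultures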; details: S. cerevisiae cln2 rad14 strain, hits give high values
Method in brief: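 The screen exposed genetically defined yeast (cln2 rad14) to test compounds and scored growth inhibition relative to vehicle-treated controls.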

[5] = NCI Yeast Anticancer Drug Screen. Data for the bub3 strain (AID 167); details: S. cerevisiae bub3 mutant strain, hits give high values
Method in brief: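 Whole-cell yeast assay. The mutant strain was incubated with compounds, and growth inhibition was determined by comparison with vehicle-treated cells.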

[6] = NCI Yeast Anticancer Drug Screen. Data for the mlh1 rad18 strain (AID 175); details: S. cerevisiae mlh1 rad18 strain growth inhibition, hits give high values
Method in brief: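 Compound-treated yeast growth, normalised to vehicle controls. Strain bears defined DNA repair mutations.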

[7] = at 5.0 µM (retest, dose inferred, filed as 0.5)
[8] = at 50.0 µM (retest, dose inferred, filed as 5.0)

Measured: growth inhibition

COC(O)C(=O)c1c2c(cc3c1CC1(Cc4cc5c(cc4C1)CCC5)C3)CCC2 (stereo not given)
active: [1]; [8] 98% | [2]; [7] 99% | [2]; [8] 99% | [2]; at 50.0 µM 80.5% | [3]; [7] 94% | [3]; [8] 98% | [3]; at 50.0 µM 83.2% | [4]; [7] 99% | [4]; [8] 98% | [4]; at 50.0 µM 87.6% | [5]; [7] 99% | [5]; [8] 98% | [5]; at 50.0 µM 88.5% | [6]; [7] 99% | [6]; [8] 98% | [6]; at 50.0 µM 90.5%
inactive: [1]; [7] 69% | [1]; at 50.0 µM 69%

CCOC(=O)/C=C(\C)Sc1cc(O)c2ccccc2c1O
active: [2]; at 50.0 µM 79.5% | [3]; at 50.0 µM 72.5% | [5]; at 50.0 µM 73% | [6]; at 50.0 µM 76.1%
inactive: [1]; [7] -3% | [1]; [8] 22% | [1]; at 50.0 µM 68.9% | [2]; [7] -1% | [2]; [8] 28% | [3]; [7] 1% | [3]; [8] 37% | [4]; [7] 1% | [4]; [8] 3% | [4]; at 50.0 µM 8% | [5]; [7] -5% | [5]; [8] 15% | [6]; [7] -2% | [6]; [8] 53%

CC12CC(Br)(Br)C(=O)C3C1CCCC32
inactive: [1]; [7] 51% | [1]; [8] 31% | [1]; at 50.0 µM 48.9% | [2]; [7] 48% | [2]; [8] 60% | [2]; at 50.0 µM 41% | [3]; [7] 37% | [3]; [8] -38% | [4]; [7] 49% | [4]; [8] 35% | [5]; [8] 59%
active: [3]; at 50.0 µM 86.8% | [4]; at 50.0 µM 75.7% | [5]; [7] 74% | [5]; at 50.0 µM 87% | [6]; [7] 74% | [6]; [8] 79% | [6]; at 50.0 µM 87%

Cc1cc(Br)c(N2C3=C(CC4=C2CCCC4=O)C(=O)CCC3)c(Br)c1
active: [1]; [8] 90% | [1]; at 50.0 µM 96.8% | [2]; [8] 89% | [2]; at 50.0 µM 97.8% | [3]; [8] 80% | [3]; at 50.0 µM 97.8% | [4]; [8] 94% | [4]; at 50.0 µM 93.5% | [5]; [8] 95% | [5]; at 50.0 µM 98.2% | [6]; [8] 97% | [6]; at 50.0 µM 97.8%
inactive: [1]; [7] 17% | [2]; [7] 7% | [3]; [7] -3% | [4]; [7] 10% | [5]; [7] -10% | [6]; [7] 16%

c1ccc(CSc2nnc3c4ccccc4c4ccccc4c3n2)cc1
inactive: [1]; [7] -4% | [1]; [8] 5% | [1]; at 50.0 µM -22.6% | [2]; [7] 8% | [2]; [8] -22% | [2]; at 50.0 µM -19.7% | [3]; [7] 5% | [3]; [8] 5% | [3]; at 50.0 µM -5.3% | [4]; [7] -21% | [4]; [8] -12% | [4]; at 50.0 µM 29.4% | [5]; [7] 8% | [5]; [8] 13% | [5]; at 50.0 µM -9.25% | [6]; [7] 1% | [6]; [8] 3% | [6]; at 50.0 µM 42%

CCCC(=O)Oc1ccc(-c2ccccc2Br)cc1
inactive: [1]; [7] 4% | [1]; [8] 67% | [2]; [7] 3% | [2]; [8] 34% | [3]; [7] 10% | [3]; [8] 44% | [4]; [7] 4% | [4]; [8] 50% | [5]; [7] 18% | [6]; [7] 2% | [6]; [8] 31%
active: [1]; at 50.0 µM 92.5% | [2]; at 50.0 µM 82.5% | [3]; at 50.0 µM 93.5% | [4]; at 50.0 µM 89.2% | [5]; [8] 74% | [5]; at 50.0 µM 92.7% | [6]; at 50.0 µM 88.1%

C/C(=N/O)c1cc([N+](=O)[O-])c(O)cc1O
active: [1]; [8] 70% | [1]; at 50.0 µM 86.7% | [2]; [8] 76% | [2]; at 50.0 µM 84.9% | [3]; [8] 80% | [3]; at 50.0 µM 89.2% | [5]; [8] 76% | [5]; at 50.0 µM 86.5% | [6]; [8] 80% | [6]; at 50.0 µM 85.8%
inactive: [1]; [7] -27% | [2]; [7] -10% | [3]; [7] -15% | [4]; [7] -6% | [4]; [8] 44% | [4]; at 50.0 µM 61.1% | [5]; [7] -35% | [6]; [7] -16%

CCOc1ncc(Cl)c(OCC)n1
inactive: [1]; [7] 3% | [1]; [8] -5% | [1]; at 50.0 µM -25.4% | [2]; [7] -4% | [2]; [8] -2% | [2]; at 50.0 µM 35.9% | [3]; [7] -1% | [3]; [8] -6% | [3]; at 50.0 µM -28.2% | [4]; [7] -7% | [4]; [8] 2% | [4]; at 50.0 µM -21.3% | [5]; [7] 1% | [5]; [8] -3% | [5]; at 50.0 µM -12.7% | [6]; [7] 2% | [6]; [8] -5% | [6]; at 50.0 µM -18.1%

Cc1ccc([PH+](CC[PH+](c2ccccc2)c2ccccc2)c2ccc(C)cc2)cc1.Cc1ccc([PH+](CC[PH+](c2ccccc2)c2ccccc2)c2ccc(C)cc2)cc1.[Pt]
active: [1]; [8] 88% | [1]; at 50.0 µM 88.8% | [2]; [8] 91% | [2]; at 50.0 µM 90.7% | [3]; [8] 95% | [3]; at 50.0 µM 91.3% | [4]; [8] 93% | [4]; at 50.0 µM 89.8% | [5]; [8] 94% | [5]; at 50.0 µM 90.7% | [6]; [8] 93% | [6]; at 50.0 µM 88.5%
inactive: [1]; [7] 40% | [2]; [7] 26% | [3]; [7] 33% | [4]; [7] 34% | [5]; [7] 29% | [6]; [7] 39%

COc1cc2c(cc1OC)C(Cl)C(c1ccc(F)cc1)=C2Cl (stereo not given)
inactive: [1]; [7] -23% | [1]; [8] 0% | [1]; at 50.0 µM 17.8% | [2]; [7] 5% | [2]; [8] 3% | [2]; at 50.0 µM 10.4% | [3]; [7] -4% | [3]; [8] -3% | [3]; at 50.0 µM -5.35% | [4]; [7] -3% | [4]; [8] 6% | [4]; at 50.0 µM 10.4% | [5]; [7] -2% | [5]; [8] 4% | [5]; at 50.0 µM 45.2% | [6]; [7] 0% | [6]; [8] -1% | [6]; at 50.0 µM -3.4%
